Structures are written as SMILES. Unmarked numbers belong to inactive results. The rule behind the calls is not given here.
Potency is the fitted concentration of half-maximal effect.

The experiment deals with HIV-1 nucleocapsid protein NCp7 (binding to TG oligonucleotide). Nature of the experiment: HIV Nucleocapsid (AID 346).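 Note: potency is for inhibitors that block NC binding and lower polarization.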 As to conditions: HIV-1 NC / fluorescein-TGTGTGTG probe, fluorescence polarization. In outline: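 NCp7 100 nM + fluorescein TG4xF 10 nM; Hepes pH 7.5/250mM NaCl/1uM ZnCl2/0.004% PEG 20000; 1 hr RT; FP, 45 s exposure; oligo-only wells as negative control.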
For the compound `CC(=O)N1CCC2(CCCN(Cc3cc(C(F)(F)F)cc(C(F)(F)F)c3)C2)CC1`, the Potency was over 20 µM. Then `CN(C)c1ncc2nc(-c3ccc(F)cc3)c(=O)n(C)c2n1`, with over 20 µM; and `O=c1c(CCc2ccccc2)nc2cncnc2n1-c1ccccc1`, with over 20 µM. As for `Cc1noc(C)c1C(=O)N1CCC2(CC1)CN(Cc1cc(C(F)(F)F)cc(C(F)(F)F)c1)C2`, the Potency is over 20 µM. Then `COc1ccc(Oc2ncc3nc(-c4cn(C)c5ccccc45)c(=O)n(C)c3n2)cc1`, with over 20 µM; and `CN(C)c1ncc2nc(-c3ccccc3)c(=O)n(CCC#N)c2n1`, with over 20 µM.

Consider `COc1ccc(CNc2ncnc3ccc(-c4ccccc4OC)cc23)c(OC)c1`, for which the Potency was over 20 µM. In the case of `CNc1ncncc1-c1ccccc1C(F)(F)F` it was over 20 µM.

For the origin of these results see PubChem BioAssay (NCATS).
